In PubChem BioAssay AID2314 (National Center for Advancing Translational Sciences (NCATS), 2010) one finds max response data, which are given here for 24 compounds.

Screen size: about 300,000 compounds; about 37,000 (12%) were called active. Many of the other results were omitted from the sample, so actives are more common in it than they were. Unmarked numbers belong to inactive results. Cut-off read from the data, not from the text of the source: active = max response mostly above about 13% (no sharp cut-off); inactive = mostly below about 14%.

A short description of this assay: Cycloheximide Counterscreen for Small Molecule Inhibitors of Shiga Toxin. Note: read at 38.3 µM for the half of the compounds with a filed dose; 0% is about no effect. The note with it: cell reporter, cycloheximide protein synthesis inhibition counterscreen; stronger effect = higher value. A general note: Counterscreens check selectivity or assay interference.
As to `O=C(NCc1ccccc1)C(c1ccccc1)N(C(=O)c1csnn1)c1ccc(F)cc1` (centres undefined), the max response was -4.47%.

Consider `Cc1cc(C)c2c(-c3ccc(F)cc3)c(C#N)c(=O)n(C)c2n1`, for which the max response is -4.22%.

On to `O=C(NCCCO)c1cc2c([nH]c3ccccc32)c(-c2ccc(F)cc2)n1`, for which the max response was 1.63%.

For `N/C(Cc1ccc([N+](=O)[O-])cc1)=N\OC(=O)COc1ccc2ccccc2c1`, the max response is -3.82%.

`O=C(Nc1ccc2sc3ccccc3c(=O)c2c1)c1ccccc1Cl`: the max response is 40.4% (active).

Regarding `COc1ccc(/C=C2\SC(=O)N(CCC(=O)NC3CCS(=O)(=O)C3)C2=O)cc1` (centres undefined), the max response was 27.8% (active).

Turning to `O=C(CCn1nnnc1CN1CCOCC1)N1CCC(c2ccccc2Cl)C1` (centres undefined), the max response is -3.06%.

`Cc1nc(NC(=O)C23CCC(C)(C(=O)O2)C3(C)C)sc1C` (centres undefined): the max response is -1.47%.

Turning to `Cc1noc(C)c1COc1cccc(C(=O)Nc2cccnc2)c1`, the max response was -2.49%.

For `O=C(NCc1ccccc1)[C@H]1C[C@@H]1[C@H](NP(=O)(c1ccccc1)c1ccccc1)c1ccccc1`, the max response is 4.56%.

For the compound `CN(C)c1ccc(C(CNC(=O)c2ccc(F)cc2)c2c[nH]c3ccccc23)cc1` (centres undefined), the max response is -1.36%.

As for `CC1CCCCN1C(=S)NCc1ccccc1` (centres undefined), the max response was 0.333%.

In the case of `COC(=O)c1ccc(S(=O)(=O)NCc2ccccc2)n1C`, the max response was -1.21%.

Regarding `Cc1cccc(NS(=O)(=O)c2ccc(-c3cnc(C4CC4)o3)cc2)c1`, the max response was -3%.

`COc1ccc(CCNC(=O)NS(=O)(=O)c2ccc(C)cc2)cc1OC`: the max response is -2.33%.

Regarding `COc1ccc(C(=O)C[n+]2ccc(C)cc2)cc1`, the max response was 0.721%.

In the case of `Cc1nc2ccc(C(=O)N(C)CC3CCCN(CCc4ccc(Cl)cc4)C3)cc2[nH]1` (centres undefined), the max response was -2.66%.

Take `COC(=O)c1ccc2c(=O)n(CCN3CCOCC3)c(SCC(=O)Nc3cccc(OC)c3)nc2c1`: the max response was -1.03%.

As for `COc1ccccc1N(CC(=O)Nc1ccccc1C(=O)N1CCCC1)S(C)(=O)=O`, the max response is -4.06%.

Consider `COc1ccccc1NC(=O)c1ccc(N2CC3CC(C2)c2cccc(=O)n2C3)c(NC(=O)c2cccnc2)c1` (centres undefined), for which the max response was -5.5%.

Turning to `CCCCN(C)CCNC(=O)C1CCCN(S(=O)(=O)c2cccc3nsnc23)C1` (centres undefined), the max response was -7.69%.

In the case of `Cc1ccc(C)c(-n2c(SCC(=O)O)nc3sc4c(c3c2=O)CCCC4)c1`, the max response was -4.29%.

On to `O=C1CC(c2ccccc2)=NN1c1ccc([N+](=O)[O-])cc1`, for which the max response is 17.2% (active).

Consider `Cc1ccccc1C(=O)NC(=S)Nc1ccc(N2CCN(C(=O)c3ccccc3)CC2)cc1`, for which the max response was -3.14%.
